Laboratory results reported in PubChem BioAssay (EPA / NIEHS).
Values joined by “and” are separate entries in the source; they are usually repeats but may differ in a detail not shown here. Identical values can stand only once. Inconclusive results are not listed. Some compounds were tested as several samples or in several runs, with calls that do not always agree. Active and inactive are the calls of the source. How the source made its calls, unless noted: active means hit-call score of the fitted dose curve at least 0.9, where 1 is the maximum; inactive means score below 0.9.

Experiments:
[1] = molecular target: Retinoic acid receptor RXR-alpha (Homo sapiens) (UniProt P19793); assay: ATG_RXRa_TRANS: Attagene TRANS-FACTORIAL HepG2 Assay for human Retinoid X Receptor alpha (RXRa) (AID 2283012; active means hit-call score of the fitted dose curve at least 0.9, where 1 is the maximum)
Procedure, shortened: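 Transient transfection of human HepG2 with multiple GAL4-UAS reporter constructs; 24 h compound exposure; total RNA isolated, reverse-transcribed, PCR-amplified, 6-FAM labelled, HpaI-cut, resolved by capillary electrophoresis. Positive-direction fit versus DMSO.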

[2] = read-out: E-selectin (Homo sapiens) (UniProt P16581); assay: BSK_3C_Eselectin: BioMAP Diversity Plus: 3C Assay for Eselectin Biomarker Activity (AID 2283015); details: primary human endothelial cells (HUVEC); actives raise or lower the signal
Procedure, shortened: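 E-selectin ELISA readout, fitted bidirectionally relative to DMSO, taken 24 h post-dosing in HUVEC cultures of the 3C system. Overt cytotoxicity tracked with sulforhodamine B staining of parallel wells.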

[3] = read-out: Interleukin-1 alpha (IL1a), IL1A (gene 3552); assay: BSK_BE3C_IL1a: BioMAP Diversity Plus: BE3C Assay for Interleukin-1 alpha (IL1a) Biomarker Activity (AID 2283016); details: primary human bronchial epithelial cells; actives raise or lower the signal
Procedure, shortened: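 BE3C primary human bronchial epithelium; cpd 24 h; IL-1a by ELISA; bidirectional fit vs DMSO; parallel SRB (0.1% SRB, 10% TCA fix, 560 nm) for cytotoxicity.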

[4] = read-out: Monocyte Chemoattractant Protein-1 (MCP1), CCL2 (gene 6347); assay: BSK_3C_MCP1: BioMAP Diversity Plus: 3C Assay for Monocyte Chemoattractant Protein-1 (MCP1) Biomarker Activity (AID 2283017); details: primary human endothelial cells (HUVEC); actives raise or lower the signal
Procedure, shortened: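 MCP-1 was measured by ELISA 24 h after dosing in primary HUVEC 3C cultures and fitted in both directions relative to DMSO; cytotoxicity was checked by SRB total-protein staining in parallel wells.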

[5] = read-out: Monocyte Chemoattractant Protein-1 (MCP1), CCL2 (gene 6347); assay: BSK_4H_MCP1: BioMAP Diversity Plus: 4H Assay for Monocyte Chemoattractant Protein-1 (MCP1) Biomarker Activity (AID 2283018); details: primary human endothelial cells (HUVEC); actives raise or lower the signal
Procedure, shortened: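 ELISA read-out of MCP-1 from human vascular endothelial primary cells taken at 24 hours after compound exposure. Activity was fitted in both directions relative to DMSO, which served as negative control.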

[6] = read-out: Human Leukocyte Antigen - DR isotype (HLADR), HLA-DRA (gene 3122); assay: BSK_3C_HLADR: BioMAP Diversity Plus: 3C Assay for Human Leukocyte Antigen - DR isotype (HLADR) Biomarker Activity (AID 2283019); details: primary human endothelial cells (HUVEC); actives raise or lower the signal
Procedure, shortened: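 Bidirectional fitting against DMSO was applied to the HLA-DR ELISA signal from human umbilical vein endothelial cells, 24 h post-dose. Cytotoxicity came from parallel SRB total-protein staining; 3C proliferation was counted by SRB at 48 h.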

[7] = read-out: Interleukin-8 (IL8), CXCL8 (gene 3576); assay: BSK_3C_IL8: BioMAP Diversity Plus: 3C Assay for Interleukin-8 (IL8) Biomarker Activity (AID 2283020); details: primary human endothelial cells (HUVEC); actives raise or lower the signal
Procedure, shortened: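 ELISA read-out of IL-8 from human umbilical vein endothelium, measured 24 h after chemical dosing. Activity is expressed relative to DMSO negative control, with both increases and decreases fitted.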

[8] = read-out: Monokine induced gamma interferon (MIG), CXCL9 (gene 4283); assay: BSK_3C_MIG: BioMAP Diversity Plus: 3C Assay for Monokine induced gamma interferon (MIG) Biomarker Activity (AID 2283021); details: primary human endothelial cells (HUVEC); actives raise or lower the signal;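 on AC50: MIG protein level measured by immunoassay in the treated endothelial cultures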
Procedure, shortened: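 Read-out is ELISA detection of MIG on human umbilical vein endothelial cells, taken 24 h after dosing. Gain or loss of signal was scored relative to DMSO controls using bidirectional curve fitting.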

[9] = molecular target: human Vitamin D Receptor (VDR), VDR (gene 7421) (UniProt P11473); assay: ATG_VDR_TRANS: Attagene TRANS-FACTORIAL HepG2 Assay for human Vitamin D Receptor (VDR) (AID 2283022; active means hit-call score of the fitted dose curve at least 0.9, where 1 is the maximum)
Procedure, shortened: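 Transactivation by an exogenous VDR-Gal4 chimera in transiently transfected HepG2 cells was measured as reporter transcript level 24 hours after chemical treatment. RT-PCR products were analysed by capillary electrophoresis and fitted in the positive direction relative to DMSO.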

[10] = BSK_3C_SRB: Viability Assessment in the BioMAP Diversity Plus: 3C Assay (AID 2283023); details: primary human endothelial cells (HUVEC);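 further: fitted both ways against DMSO so a hit may be signal rise or drop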
Procedure, shortened: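 Cytotoxicity readout in parallel HUVEC 3C cultures: after 24 h compound exposure, cells fixed with 10% TCA, stained with 0.1% SRB and read at 560 nm. Gain or loss relative to DMSO fitted.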

[11] = read-out: Matrix Metallopeptidase 1 (MMP1), MMP1 (gene 4312); assay: BSK_BE3C_MMP1: BioMAP Diversity Plus: BE3C Assay for Matrix Metallopeptidase 1 (MMP1) Biomarker Activity (AID 2283024); details: primary human bronchial epithelial cells; actives raise or lower the signal
Procedure, shortened: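 Human bronchial epithelial cells (BE3C system) exposed to compound for 24 h; MMP1 then quantified by ELISA. Activity was fitted in both directions relative to DMSO.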

[12] = BSK_3C_Vis: BioMAP Diversity Plus: 3C Assay for Morphology Visualization (AID 2283025); details: primary human endothelial cells (HUVEC);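 further: fitted both ways so gain or loss versus DMSO counts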;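 on AC50: light microscopy image of cell morphology used as background control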
Procedure, shortened: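 Chemicals were added to primary human umbilical vein endothelium, cells were incubated 24 h, and morphology was then visualized by light microscopy. Gain or loss of signal was fitted bidirectionally relative to DMSO.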

[13] = read-out: Pselectin, SELP (gene 6403); assay: BSK_4H_Pselectin: BioMAP Diversity Plus: 4H Assay for Pselectin Biomarker Activity (AID 2283026); details: primary human endothelial cells (HUVEC); actives raise or lower the signal
Procedure, shortened: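 ELISA read-out of P-selectin on human umbilical vein endothelium after 24 h of dosing. Values derive from bidirectional fitting relative to DMSO. Parallel SRB protein staining flagged overt cytotoxicity.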

[14] = BSK_4H_SRB: Viability Assessment in the BioMAP Diversity Plus: 4H Assay (AID 2283027); details: primary human endothelial cells (HUVEC);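 further: cells exposed to compound for 24 h before staining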;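 on AC50: curves fitted both ways versus DMSO so AC50 may be loss or gain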
Procedure, shortened: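 Human umbilical vein endothelial cells were dosed with chemical and, after 24 h, fixed with 10% TCA, stained with 0.1% sulforhodamine B, and read at 560 nm to give total protein as a cytotoxicity measure. Bidirectional fitting relative to DMSO control.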

[15] = BSK_BE3C_SRB: Viability Assessment in the BioMAP Diversity Plus: BE3C Assay (AID 2283028); details: primary human bronchial epithelial cells;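 on AC50: fitted both ways so AC50 may mark signal gain or loss versus DMSO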
Procedure, shortened: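 Cytotoxicity read-out: SRB (0.1%) staining of TCA-fixed (10%) human lung bronchial epithelial cells, absorbance 560 nm, 24 h post-dosing. Curves fitted both directions relative to DMSO.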

[16] = read-out: Thrombomodulin, THBD (gene 7056); assay: BSK_3C_Thrombomodulin: BioMAP Diversity Plus: 3C Assay for Thrombomodulin Biomarker Activity (AID 2283029); details: primary human endothelial cells (HUVEC); actives raise or lower the signal
Procedure, shortened: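 Read-out is ELISA of thrombomodulin on human umbilical vein endothelium 24 h after chemical dosing. Gain or loss of signal is scored relative to DMSO. Overt cytotoxicity is checked in parallel cultures by sulforhodamine B staining.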

[17] = read-out: Urokinase-type plasminogen activator receptor (uPAR), PLAUR (gene 5329); assay: BSK_4H_uPAR: BioMAP Diversity Plus: 4H Assay for Urokinase-type plasminogen activator receptor (uPAR) Biomarker Activity (AID 2283030); details: primary human endothelial cells (HUVEC); actives raise or lower the signal
Procedure, shortened: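 uPAR level read by ELISA on HUVEC cultures (BioMAP 4H) 24 h post-dosing, analyzed for gain or loss relative to DMSO. Parallel SRB staining assessed overt cytotoxicity.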

[18] = read-out: Vascular endothelial growth factor receptor 2 (Homo sapiens) (UniProt P35968); assay: BSK_4H_VEGFRII: BioMAP Diversity Plus: 4H Assay for Vascular endothelial growth factor receptor 2 (VEGFR2) Biomarker Activity (AID 2283031); details: primary human endothelial cells (HUVEC); actives raise or lower the signal;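 on AC50: cell-surface VEGFR2 protein level quantified by ELISA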
Procedure, shortened: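 Measured by ELISA after 24 h of compound treatment: VEGFR2 on primary human umbilical vein endothelial cells, fitted in both directions relative to DMSO. Parallel cultures received SRB staining (560 nm) for overt cytotoxicity.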

[19] = molecular target: human RAR-related Orphan Receptor gamma (RORg), RORC (gene 6097) (UniProt P51449); assay: ATG_RORg_TRANS: Attagene TRANS-FACTORIAL HepG2 Assay for human RAR-related Orphan Receptor gamma (RORg) (AID 2283011; active means hit-call score of the fitted dose curve at least 0.9, where 1 is the maximum)
Procedure, shortened: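 Reporter transcripts from a transfected RORg-GAL4 chimera in HepG2 cells were quantified 24 h after dosing by RT-PCR, 6-FAM labelling, HpaI digestion and capillary electrophoresis; increases over DMSO baseline were fitted.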

[20] = molecular target: human Retinoid X Receptor beta (RXRb), RXRB (gene 6257) (UniProt P28702); assay: ATG_RXRb_TRANS: Attagene TRANS-FACTORIAL HepG2 Assay for human Retinoid X Receptor beta (RXRb) (AID 2283013; active means hit-call score of the fitted dose curve at least 0.9, where 1 is the maximum)
Procedure, shortened: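 Transfect HepG2 with GAL4-UAS multi-reporter constructs (chimeric NR-Gal4, TRANS format); dose compound 24 h; isolate RNA, RT-PCR, FAM primer extension, HpaI digest; quantify by capillary electrophoresis; positive direction vs DMSO.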

Measured: AC50

E-selectin (Homo sapiens), sequence (P16581 whole entry, looked up): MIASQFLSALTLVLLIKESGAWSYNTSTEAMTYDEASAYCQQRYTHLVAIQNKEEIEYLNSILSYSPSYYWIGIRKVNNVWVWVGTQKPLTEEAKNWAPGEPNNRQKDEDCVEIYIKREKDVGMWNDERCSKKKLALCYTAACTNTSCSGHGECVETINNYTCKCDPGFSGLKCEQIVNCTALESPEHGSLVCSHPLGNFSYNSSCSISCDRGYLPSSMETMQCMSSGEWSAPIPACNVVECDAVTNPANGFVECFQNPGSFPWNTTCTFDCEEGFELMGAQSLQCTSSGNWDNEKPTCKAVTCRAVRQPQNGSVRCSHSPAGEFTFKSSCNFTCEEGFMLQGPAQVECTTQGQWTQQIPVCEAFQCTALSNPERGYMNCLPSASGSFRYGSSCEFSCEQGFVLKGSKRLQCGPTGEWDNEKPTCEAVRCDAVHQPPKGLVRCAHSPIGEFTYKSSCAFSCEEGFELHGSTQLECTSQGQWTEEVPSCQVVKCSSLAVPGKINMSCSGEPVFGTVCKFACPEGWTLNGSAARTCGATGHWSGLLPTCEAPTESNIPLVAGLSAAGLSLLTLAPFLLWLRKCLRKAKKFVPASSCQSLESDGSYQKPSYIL
human Vitamin D Receptor (VDR), VDR (gene 7421), sequence (P11473 whole entry, looked up, the tested form may be a part): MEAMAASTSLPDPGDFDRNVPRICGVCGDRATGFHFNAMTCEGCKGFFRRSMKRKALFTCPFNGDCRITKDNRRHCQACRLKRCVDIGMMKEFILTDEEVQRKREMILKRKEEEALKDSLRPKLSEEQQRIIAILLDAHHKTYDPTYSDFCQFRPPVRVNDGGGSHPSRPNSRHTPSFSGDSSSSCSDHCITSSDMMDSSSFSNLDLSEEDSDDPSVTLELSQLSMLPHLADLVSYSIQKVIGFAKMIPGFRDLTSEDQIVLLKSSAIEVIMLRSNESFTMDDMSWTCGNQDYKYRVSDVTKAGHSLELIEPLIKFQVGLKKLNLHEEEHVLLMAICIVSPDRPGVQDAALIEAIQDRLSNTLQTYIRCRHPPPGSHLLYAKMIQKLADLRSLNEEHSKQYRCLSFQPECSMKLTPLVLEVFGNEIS
Retinoic acid receptor RXR-alpha (Homo sapiens), sequence (P19793 whole entry, looked up, the tested form may be a part): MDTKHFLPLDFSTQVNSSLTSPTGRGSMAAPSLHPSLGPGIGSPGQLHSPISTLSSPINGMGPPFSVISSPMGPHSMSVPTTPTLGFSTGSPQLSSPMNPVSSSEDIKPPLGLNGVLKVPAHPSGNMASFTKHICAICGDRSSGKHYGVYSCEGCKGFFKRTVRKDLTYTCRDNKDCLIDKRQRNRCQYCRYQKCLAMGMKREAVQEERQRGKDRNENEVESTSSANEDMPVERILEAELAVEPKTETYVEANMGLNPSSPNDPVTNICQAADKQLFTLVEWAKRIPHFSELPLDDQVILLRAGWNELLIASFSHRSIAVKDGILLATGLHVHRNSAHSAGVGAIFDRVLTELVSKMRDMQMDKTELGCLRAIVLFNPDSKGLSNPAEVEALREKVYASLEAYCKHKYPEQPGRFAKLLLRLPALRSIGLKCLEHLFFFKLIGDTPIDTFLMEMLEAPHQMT
human Retinoid X Receptor beta (RXRb), RXRB (gene 6257), sequence (P28702 whole entry, looked up, the tested form may be a part): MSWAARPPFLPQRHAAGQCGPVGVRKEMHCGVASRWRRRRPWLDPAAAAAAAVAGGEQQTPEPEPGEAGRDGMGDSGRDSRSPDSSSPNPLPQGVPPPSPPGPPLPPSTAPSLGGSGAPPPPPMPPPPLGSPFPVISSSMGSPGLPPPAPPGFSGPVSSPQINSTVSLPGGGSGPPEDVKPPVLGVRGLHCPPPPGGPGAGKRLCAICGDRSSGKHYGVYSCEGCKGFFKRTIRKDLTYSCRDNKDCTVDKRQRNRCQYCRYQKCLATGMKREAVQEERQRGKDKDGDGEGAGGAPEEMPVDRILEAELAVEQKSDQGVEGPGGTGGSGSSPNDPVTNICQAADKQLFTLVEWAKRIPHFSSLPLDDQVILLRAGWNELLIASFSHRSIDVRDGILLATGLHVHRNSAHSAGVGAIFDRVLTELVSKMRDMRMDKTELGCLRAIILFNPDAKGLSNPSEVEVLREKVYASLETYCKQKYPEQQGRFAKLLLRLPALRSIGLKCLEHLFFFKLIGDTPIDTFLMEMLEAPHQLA
human RAR-related Orphan Receptor gamma (RORg), RORC (gene 6097), sequence (P51449 whole entry, looked up, the tested form may be a part): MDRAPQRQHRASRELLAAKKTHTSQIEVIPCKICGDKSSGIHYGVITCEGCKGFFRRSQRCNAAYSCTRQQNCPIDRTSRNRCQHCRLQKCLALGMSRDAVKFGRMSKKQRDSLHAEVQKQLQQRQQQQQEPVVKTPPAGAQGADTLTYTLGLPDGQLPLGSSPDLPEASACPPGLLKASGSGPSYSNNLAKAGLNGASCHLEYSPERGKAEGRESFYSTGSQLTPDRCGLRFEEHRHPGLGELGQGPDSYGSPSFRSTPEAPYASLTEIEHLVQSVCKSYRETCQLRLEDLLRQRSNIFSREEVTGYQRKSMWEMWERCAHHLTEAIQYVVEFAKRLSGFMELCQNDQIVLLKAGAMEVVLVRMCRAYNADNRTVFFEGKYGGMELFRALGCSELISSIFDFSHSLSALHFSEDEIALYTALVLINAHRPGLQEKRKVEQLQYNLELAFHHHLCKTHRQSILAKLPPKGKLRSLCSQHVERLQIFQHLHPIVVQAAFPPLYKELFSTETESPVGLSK

CC(C)CCCCCCc1ccc(O)cc1
active: [1] 12.3 µM [middle of 4 runs] | [2] 8.72 µM | [3] 26.7 µM | [4] 9.8 µM | [5] 7.07 µM | [6] 9.6 µM | [7] 8.35 µM | [8] 8.53 µM | [10] 9.24 µM | [11] 32 µM | [12] 5.31 µM | [13] 9.15 µM | [14] 6.94 µM | [15] 36 µM | [16] 20 µM | [17] 9.57 µM | [18] 5.29 µM
inactive: [9]

C=CCOC(Cn1ccnc1)c1ccc(Cl)cc1Cl (centres undefined)
active: [5] 27.7 µM | [6] 13.6 µM | [12] 9.8 µM
not listed: [1] | [17]
inactive: all other assays above

COC(=O)c1c(Cl)nn(C)c1S(=O)(=O)NC(=O)Nc1nc(OC)cc(OC)n1
not listed: [1] | [19] | [20]
inactive: all other assays above

CCCOC(=O)NCCCN(C)C
not listed: [19]
inactive: all other assays above

O=C(c1ccccc1)C1CCCCC1
inactive: [1] | [20] | [2] | [3] | [4] | [5] | [6] | [7] | [8] | [9] | [10] | [11] | [12] | [13] | [14] | [15] | [16] | [17] | [18]
active: [20] 121 µM and 57 µM and 100 µM

CCCN(CCC)c1c([N+](=O)[O-])cc(C(F)(F)F)c(N)c1[N+](=O)[O-]
inactive: [19] | [11]
active: [2] 14.9 µM | [3] 31.3 µM | [4] 29.4 µM | [5] 29.7 µM | [6] 18.4 µM | [7] 32.9 µM | [8] 31.7 µM | [10] 30.6 µM | [12] 16.3 µM | [13] 30.3 µM | [14] 31.5 µM | [15] 16.4 µM | [16] 2.15 µM | [17] 33.1 µM | [18] 32.3 µM
